Experimental data taken from PubChem BioAssay (Tox21).
Results filed as inconclusive are left out. The source made the active and inactive calls. Unless noted, the call rests on the fitted dose curve; in most records, active means well fitted curve in the direction sought with a large enough effect in the repeat runs; inconclusive means weak or mixed curves; inactive means no such curve, though single readings can be large; an effect the other way counts as inactive or inconclusive.

Columns and labels:
[1] = qHTS assay to identify small molecule antagonists of the estrogen related receptor (ERR) signaling pathway - cell viability counter screen (AID 1224818); conditions: ERR reporter cell line viability counter screen; series mostly up to 46.1 µM;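 further: viability measured after 17.5 h of compound exposure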
Method in brief: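 Quantitative high-throughput viability counter screen in ERR cells. Compounds (DMSO) incubated 17.5 h at 37 C; read-out was CellTiter-Fluor fluorescence.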

[2] = qHTS assay to identify small molecule antagonists of the estrogen related receptor (ERR) signaling pathway (AID 1224819;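 further: luminescence from an ERR-driven luciferase reporter measured with One-Glo reagent; nearly all actives have a fitted effect of over 50% in size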); conditions: ERR reporter cell line, luciferase inhibition; series mostly up to 46.1 µM
Method in brief: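 ERR reporter cell line (NTP) plated at 2,000 cells/well, settled 6 h at 37C/5% CO2, then exposed to LOPAC compounds for 18 h at 37C. One-Glo luciferase luminescence read after 30 min at room temperature.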

[3] = qHTS assay to identify small molecule agonists of the estrogen related receptor (ERR) signaling pathway (AID 1224820); conditions: ERR reporter cell line, luciferase agonist mode; series mostly up to 46.1 µM; further: potency means the concentration at half of the fitted maximal effect
Method in brief: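 Following a 6 h settling period, 2,000 ERR cells per well receive DMSO-dissolved compounds by pin tool and incubate 18 h at 37 C; agonist activity is scored from One-Glo luminescence read 30 min post-addition.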

[4] = tested on: estrogen-related receptor alpha (ERRalpha) with PGC-1alpha coactivator, human; assay: qHTS assay to identify small molecule antagonists of the estrogen related receptor signaling pathway with the pleiotropic PPARgamma coactivator (PGC) (AID 1224821; calls by dose curve;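 further: lower luminescence signal means antagonism of PGC/ERR signalling; nearly all actives have a fitted effect of over 50% in size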); conditions: ERR/PGC reporter cell line, luciferase, antagonist mode; series mostly up to 46.1 µM
Method in brief: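 Screening used NTP's PGC/ERR cells, dosed via pin tool with compound in DMSO alongside positive and negative controls. After 18 h at 37 C, One-Glo reagent sat 30 min at room temperature before luminescence detection.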

[5] = qHTS assay to identify small molecule antagonists of the estrogen related receptor signaling pathway with the pleiotropic PPARgamma coactivator (PGC) cell viability counter screen (AID 1224822); conditions: ERR/PGC reporter cell line viability counter screen; series mostly up to 46.1 µM
Method in brief: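 Cytotoxicity in the PGC/ERR cell line is assessed with CellTiter-Fluor, read as fluorescence intensity 30 min after reagent addition, following 17.5 h compound treatment at 37 C.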

[6] = qHTS assay to identify small molecule agonists of the estrogen related receptor signaling pathway with the pleiotropic PPARgamma coactivator (PGC) (AID 1224823); conditions: ERR/PGC reporter cell line, luciferase agonist mode; series mostly up to 46.1 µM
Method in brief: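 In this quantitative high-throughput screen, an 18 h, 37 C treatment of PGC/ERR cells with compounds in DMSO preceded a One-Glo luminescence read taken after 30 min at room temperature.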

Measured: Potency

NCCS(=O)O
not listed: [6]
inactive: all other assays above

Nc1ncnc2c1nc(Sc1ccc(Cl)cc1)n2[C@H]1OC2COP(=O)(O)O[C@@H]2C1O (stereo partly specified)
not listed: [6]
inactive: all other assays above

C=CC1(C)CC(=O)C2(O)C(C)(O1)C(OC(C)=O)C(O)C1C(C)(C)CCC(O)C12C (stereo unspecified)
inactive: [1]

O=C(O)C1=CCCN(CCON=C(c2ccccc2)c2ccccc2)C1
inactive: all assays above

CCCCC#Cc1nc(NC)c2ncn([C@@H]3O[C@H](CO)[C@@H](O)C3O)c2n1 (stereo partly specified)
not listed: [6]
inactive: all other assays above

C=CC[C@H](N)C(=O)O
not listed: [6]
inactive: all other assays above

CN1CCc2cc(NC(=O)Nc3cccnc3)ccc21
active: [3] 9.08 µM
not listed: [6]
inactive: all other assays above

NC(N)=NC(N)=Nc1ccccc1
not listed: [6]
inactive: all other assays above

C[N+](C)(C)CC=O
not listed: [6]
inactive: all other assays above

NC(N)=NC(N)=Nc1cccc(Cl)c1
not listed: [6]
inactive: all other assays above

COc1ccc2c(c1)CCC1C2CC[C@@]2(C)C1CC[C@@H]2NCCCCCCN1C(=O)CCC1=O (stereo partly specified)
inactive: [1] | [2] | [3] | [4]

O=c1cc(-c2ccccc2F)[nH]c2cc3c(cc12)OCO3
not listed: [6]
inactive: all other assays above

CCCn1c(=O)c(C)cn2nc(N)nc12
not listed: [6]
inactive: all other assays above

NC[C@H]1O[C@@H](n2cnc3c(N)ncnc32)[C@H](O)[C@@H]1O
not listed: [6]
inactive: all other assays above

COc1ccc(CCN(C)CCc2ccc(OC)c(OC)c2)cc1OC
not listed: [6]
inactive: all other assays above

Cn1cc(C(=O)OCC2CCN(CCNS(C)(=O)=O)CC2)c2ccccc21
not listed: [6]
inactive: all other assays above

NC(=O)C1=CN(C2OC(COP(=O)(O)OP(=O)(O)OC[C@H]3O[C@@H](n4cnc5c(N)ncnc54)[C@H](OP(=O)(O)O)C3O)C(O)C2O)C=CC1 (stereo partly specified)
not listed: [6]
inactive: all other assays above

N#C/C(=C\c1ccc(O)c(O)c1)C(=O)NCCc1ccccc1
not listed: [6]
inactive: all other assays above

O=C(O)/C(=C/c1c(C(=O)O)[nH]c2cc(Cl)cc(Cl)c12)c1ccccc1
not listed: [6]
inactive: all other assays above

CNCC[C@H](Oc1ccc(C(F)(F)F)cc1)c1ccccc1
inactive: [1]

N=C(N)SCCN
not listed: [6]
inactive: all other assays above

C[C@@H](c1ncncc1F)[C@](O)(Cn1cncn1)c1ccc(F)cc1F
not listed: [6]
inactive: all other assays above

CC1C(=O)N(C)C(=O)c2nc[nH]c21 (stereo unspecified)
not listed: [6]
inactive: all other assays above

N.N.N.N.N.N.N.N.N.N.N.N.N.N.O.O.[Cl-].[Cl-].[Cl-].[Cl-].[Cl-].[Cl-].[Ru+4].[Ru+5].[Ru+5]
inactive: [1]

Cc1cc(Cn2cnc3c2C[C@@H](C(=O)O)N(C(=O)C(c2ccccc2)c2ccccc2)C3)ccc1N
inactive: all assays above

O=C(O)C1CCCNC1 (stereo unspecified)
not listed: [6]
inactive: all other assays above

CN1C2CCC1CC(OC(c1ccccc1)c1ccccc1)C2 (stereo unspecified)
inactive: [1] | [2] | [3]

Cc1cccc(C#Cc2ccccc2)n1
active: [3] 12.8 µM
not listed: [6]
inactive: all other assays above

CCCCCCCCCCCCCCCCCC(=O)OC(CC(=O)O)C[N+](C)(C)C (stereo unspecified)
inactive: all assays above

COC(=O)C(N)Cc1ccc(Cl)cc1 (stereo unspecified)
inactive: all assays above

CN1CCc2ccccc2Cc2[nH]c3ccccc3c2CC1
inactive: all assays above

COC(=O)[C@H]1[C@H]2C[C@H]3c4[nH]c5ccccc5c4CCN3C[C@H]2CC[C@@H]1O
inactive: all assays above

COc1cc2c(CCNC(C)=O)c[nH]c2cc1O
inactive: all assays above

COc1ccc(C(=O)NCc2cccnc2)cc1C(=O)NCc1cccnc1
inactive: all assays above

NC1CONC1=O (stereo unspecified)
inactive: all assays above

Nc1ncnc2c1nc(Br)n2C1OC2COP(=O)(O)O[C@@H]2C1O (stereo partly specified)
inactive: all assays above

C=CCn1c(=O)c2c(nc(-c3ccc(S(=O)(=O)O)cc3)n2C)n(C)c1=O
inactive: all assays above
